Reference: PubChem BioAssay AID651674 (The Scripps Research Institute Molecular Screening Center, 2012)
Hit rate of the full screen: of about 2,200 compounds, about 1,700 (77%) were called active. The set was probably picked from earlier hits. These entries were drawn from the full list. A number with no mark means an inactive call.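 The calls were made as follows: active = mean inhibition across replicate wells exceeding the computed hit threshold (cut at about 13% in these data); inactive = the rest.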

Each compound was assayed against Hepatocyte nuclear factor 4-alpha (Homo sapiens) (UniProt P41235) (assay: blockers of HNF4 self-association – biochemical, split-luciferase complementation, luminescence, counter-screen for ABHD5-PLIN5 interaction inhibitor project (AID 651674;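 also: light from luciferase halves that rejoin when HNF4 fusion proteins dimerize; 0% = DMSO only wells and the 100% control is not given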)). Details: HNF4 dimerization, at 4 µM, hits give high values.
Chain of Hepatocyte nuclear factor 4-alpha (Homo sapiens) (P41235 whole entry, looked up, the tested form may be a part): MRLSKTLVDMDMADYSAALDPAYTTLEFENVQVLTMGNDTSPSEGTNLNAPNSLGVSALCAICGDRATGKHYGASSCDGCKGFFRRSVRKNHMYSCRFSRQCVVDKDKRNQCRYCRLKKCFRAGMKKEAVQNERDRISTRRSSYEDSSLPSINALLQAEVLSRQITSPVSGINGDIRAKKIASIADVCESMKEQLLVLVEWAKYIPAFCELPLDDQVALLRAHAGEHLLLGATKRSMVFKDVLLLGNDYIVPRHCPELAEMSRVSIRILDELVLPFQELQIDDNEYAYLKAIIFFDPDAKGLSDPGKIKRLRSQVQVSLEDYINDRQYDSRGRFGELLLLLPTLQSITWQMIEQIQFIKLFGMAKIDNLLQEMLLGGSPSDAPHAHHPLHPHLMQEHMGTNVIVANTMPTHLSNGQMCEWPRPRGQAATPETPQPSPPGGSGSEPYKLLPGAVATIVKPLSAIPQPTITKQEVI

Compound	inhibition
COc1ccc2c(c1)c(=Cc1ccc(N(C)C)cc1)c1cc(-c3ccccc3)[n+](C)n12	18.1% (active)
O=C(Nc1nc(-c2ccco2)c(-c2ccco2)s1)c1ccco1	77.9% (active)
CCN1CCC(O)(/C=C/c2ccc(C)cc2)C(C(=O)/C=C/c2ccc(C)cc2)C1 (stereo not given)	85.5% (active)
CN(C)CCCNC(=O)/C=C/c1ccc(OCc2c(F)cccc2Cl)cc1	6.86%
COc1ccc(C(C[N+](=O)[O-])n2nc(C)cc2C)cc1 (stereo not given)	87.3% (active)
O=C(CCl)Nc1ccc(Sc2ccc(NC(=O)CCl)cc2)cc1	28% (active)
Cc1cc2c(c(=O)n1Cc1ccco1)C(c1ccccc1)C(C#N)=C(N)O2 (stereo not given)	24.5% (active)
O=C(NNc1c2ccccc2nc2ccccc12)c1cc2ccccc2cc1O	23.8% (active)
O=[N+]([O-])/C=C/c1ccc2c(ccn2Cc2ccccc2)c1	108% (active)
CN1CCC[C@@H]1CCO[C@](C)(c1ccccc1)c1ccc(Cl)cc1	9.44%
Cc1nc(-c2ccccc2)sc1C(=O)/C=C/c1ccccc1	59.8% (active)
Cc1[nH]c(=O)c(C(=O)/C=C/c2ccccc2)c2c1CCCC2	37.9% (active)
Cc1ccc(NC(=O)Cn2sc3ccccc3c2=O)cc1	118% (active)
COC(=O)C1(C)NC(c2ccccc2OC)C2C(=O)N(c3ccccc3)C(=O)C21 (stereo not given)	2.83%
N#Cc1ccccc1S(=O)(=O)N1CCN(Cc2c(O)ccc3ccccc23)CC1	86.6% (active)
COc1ccc(/C=C/C(=O)c2ccc(NS(=O)(=O)c3ccc(C)cc3)cc2)cc1O	54.5% (active)
CCC(C(=O)OCCN(CC)CC)c1ccccc1 (stereo not given)	32.3% (active)
CCOC(=O)C(=Cc1ccccc1)C(=O)c1ccccc1	97% (active)
O=C1C=C(c2ccc(Cl)cc2)C(=O)N1Nc1ccccc1	107% (active)
O=C(N/N=C/C=C/c1ccco1)c1cccs1	39% (active)
CC(=O)N(c1ccc2oc(=O)sc2c1)S(=O)(=O)c1ccc(C)cc1	17.5% (active)
Cc1ccc(Cc2c(-c3ccco3)nc3ccc(Cl)cn23)cc1	47.3% (active)
COC(C/C=C/C(=O)[C@@H](C)OCc1ccccc1)OC	44.4% (active)
Cc1cccc(NC(=O)c2nc(S(=O)(=O)Cc3ccccc3)ncc2Cl)c1	85.1% (active)
COc1ccccc1C1/C(=C(/O)c2ccc(C)cc2)C(=O)C(=O)N1Cc1ccco1 (stereo not given)	10.7%
O=C(c1cccnc1)N(c1cc2sc(=O)oc2c2ccccc12)S(=O)(=O)c1ccccc1	104% (active)
Cc1cc(C)nc(S/C=C/C(=O)c2ccccc2)n1	106% (active)

Compound	inhibition
Cc1nnnn1/C(=C\c1ccccc1)C(=O)OCC(=O)N1CC2(C)CC1CC(C)(C)C2 (stereo not given)	46.1% (active)
COc1ccc(CNC(=O)/C(C#N)=C/c2cccc(OC)c2OC)cc1	45.7% (active)
C=C(C)C(=O)O[C@H]1C/C(C)=C\C(=O)/C=C(\C)[C@H](O)[C@@H]2OC(=O)C(=C)[C@@H]21	54.8% (active)
OC(CNCC1CCCO1)Cn1c2ccc(Br)cc2c2cc(Br)ccc21 (stereo not given)	-1.25%
O=C1/C(=C\c2ccc(O)cc2)CCC1CNc1ccc(Cl)cc1 (stereo not given)	50% (active)
O=C(NNc1ccccn1)c1ccc(Cl)nc1	-6.91%
Cc1ccc(NC(=O)c2cc(-c3ccc(C)o3)nc3ccccc23)nc1	44.1% (active)
CCCOc1ccc(C(=O)C(CCC(CNCC)C(=O)c2ccc(OCCC)cc2)CNCC)cc1 (stereo not given)	24.2% (active)
CCc1ccc(NC(=O)CSc2nnc(-c3cnccn3)n2Cc2ccco2)cc1	25.6% (active)
Cc1cccc(CS(=O)(=O)c2ncc(Cl)c(C(=O)Nc3ccc(F)cc3)n2)c1	86.8% (active)
O=C(/C=C(O)/C=C/c1ccc(O)cc1)/C=C/c1ccc(O)cc1	74.4% (active)
Cc1cccc(C)c1NC(=O)C(c1cccc2ccccc12)n1c(=O)c(-c2ccco2)nc2ccccc21 (stereo not given)	5.63%
CCN(CCCNC(=O)c1ccc2c(c1)NC(=O)CN2C)c1cccc(C)c1	76.9% (active)
O=C(O)c1ccc2c(c1)C(=O)N(c1ccc(/C=C/C(=O)c3ccccc3)cc1)C2=O	89.2% (active)
Nc1cccc(OCCCCCOc2cccc(N)c2)c1	-6.94%
c1ccc(CCC2=NCCn3cccc32)cc1	4.26%
Cc1c(CCOC(=O)CC23CC4CC(CC(C)(C4)C2)C3)sc[n+]1Cc1ccc([N+](=O)[O-])cc1	5.79%
CC1(Oc2ccccc2-c2ccno2)CCN(Cc2ccc(-c3ccccc3)o2)C1 (stereo not given)	48.5% (active)
COc1ccc(-c2cc(C(F)(F)F)nc(S(C)(=O)=O)n2)cc1OC	80.6% (active)
CC1(C)CCSC(/C=C/c2ccccc2)=N1	91.4% (active)
COCCN(CCOC)c1nc(N)c2c(N)nc3c(c2c1C#N)CC(=O)N3Cc1ccc(Cl)cc1	9.32%
NC(=O)c1nsc(C(=O)N(CC(=O)NCc2ccc(F)cc2)Cc2ccco2)c1N	2.04%
CCN(CC)CCN(C(=O)c1ccc2c(c1)CCCC2)c1nc2c(OC)cccc2s1	11.7%
Cc1csc(NC(=O)NC2(C(F)(F)F)Oc3ccccc3O2)n1	99.4% (active)
Cc1ccc2nc(-c3ccco3)c(Cc3cccc(Cl)c3)n2c1	49.6% (active)
O=C(/C=C/c1ccc(Cl)c([N+](=O)[O-])c1)c1ccc(O)cc1	72.8% (active)
COc1ccc(CCNC(=O)c2nnc(CS(=O)(=O)c3ccccc3)o2)cc1OC	2.92%

Compound	inhibition
CCCCOC(=O)CNc1nnc(SCC(=O)OCC)[nH]c1=O	103% (active)
O=C(Nc1ccccc1)c1nnsc1S(=O)(=O)c1ccc(Cl)cc1	100% (active)
CC1(C(=O)NCc2cccc3ccccc23)CCN1Cc1ccc(-c2ccccc2)o1 (stereo not given)	40.2% (active)
O=C(/C(=C/c1cccc(Cl)c1)c1nc2ccccc2[nH]1)c1ccccc1	92% (active)
Cc1cccc(NC(=O)c2ccc3nsnc3c2)c1C	-0.5%
CC(=O)Nc1ccc(C=CC(=O)c2ccc([N+](=O)[O-])cc2)cc1	82.5% (active)
COc1ccccc1-n1nnnc1S(=O)(=O)Cc1ccc(Cl)cc1	32.1% (active)
COc1ccc(N/C=C(\C2OC(=O)c3ccccc32)[N+](=O)[O-])cc1 (stereo not given)	22.1% (active)
C[C@@H]1C[C@@H]2O[C@H]2/C=C\C=C\C(=O)Cc2c(Cl)c(O)cc(O)c2C(=O)O1	47.9% (active)
O=c1[nH][nH]c2c1[C@H](c1ccc(Cl)cc1)O[C@H](CCc1ccccc1)C2	12%
O=C(Cn1nc(CNc2ccc(Cl)cc2)[n+]2c1CCCCC2)c1ccc(Cl)cc1	6.95%
O=C1/C(=C\c2ccc([N+](=O)[O-])cc2)CS(=O)(=O)C/C1=C/c1ccc([N+](=O)[O-])cc1	108% (active)
Cc1cc(-c2n[nH]c(=S)n2/N=C/C(Br)=C/c2ccccc2)n[nH]1	86.5% (active)
CC1Cc2ccccc2N1CC(=O)Nc1ccc(S(N)(=O)=O)cc1 (stereo not given)	-0.75%
CC(=O)c1ccc(NC(=O)CCc2nnc3ccc(NCc4ccco4)nn23)cc1	2.03%
COC(=O)c1nc(NC(=O)c2ccc(C(C)(C)C)cc2)n[nH]1	4.25%
COc1ccc2sc(-c3ccccc3OC)c(-c3ccc(OCCN4CCCC4)cc3)c2c1	7.03%
CSc1nnc(NC(=O)c2nc(S(=O)(=O)Cc3ccc(C)cc3)ncc2Cl)s1	50.1% (active)
COc1ccc(-n2cc(CNC3CCOCC3)c(-c3cccc(F)c3)n2)cc1	-1.5%
Cc1ccn(C(CC(=O)c2ccc(Br)cc2)C(=O)O)n1 (stereo not given)	38.9% (active)
CC(C)(C)C1C/C(=C/c2ccco2)C(=O)/C(=C/c2ccco2)C1 (stereo not given)	78.9% (active)
CCn1c(SC)nc(O)c(C(c2ccc(OC)c(O)c2)c2c(O)nc(SC)n(CC)c2=O)c1=O	52.2% (active)
Cc1ccc(SC(CC(=O)c2ccc(C(C)(C)C)cc2)C(=O)O)cc1 (stereo not given)	89.8% (active)
COC(=O)/C=C\C(=O)Nc1cccc([N+](=O)[O-])c1	109% (active)
O=c1[nH]c(/C=C\c2cccc(C(F)(F)F)c2)nc(O)c1[N+](=O)[O-]	73.2% (active)
COc1ccc2c(c1OC)C(=O)OC2Nc1nc(-c2ccccc2)cs1 (stereo not given)	56.7% (active)
O=C(CCN1CCc2ccccc2C(O)(c2ccccc2)C1)c1ccc2c(c1)OCCO2 (stereo not given)	100% (active)

Compound	inhibition
CCN1/C(=C\c2ccc3ccccc3[n+]2CC)Sc2cc(C)ccc21	22.4% (active)
O=C(NC1CCCCC1)C(c1cc2ccccc2o1)n1c(=O)c(-c2ccco2)nc2ccccc21 (stereo not given)	12.5% (active)
Cc1cccc(C)c1NC(=O)C(Cl)C(=O)c1ccccc1 (stereo not given)	58.4% (active)
Cc1ccc(CS(=O)(=O)c2ncc(Cl)c(C(=O)Nc3nnc(C)s3)n2)cc1	91.8% (active)
COC(=O)c1cnn2c(C(F)(F)F)cc(-c3ccco3)nc12	9.71%
CCS(=O)(=O)Nc1ccc(C2=NN(S(=O)(=O)c3ccc(F)cc3)C(c3ccco3)C2)cc1 (stereo not given)	9.93%
C[C@@H](CN1CCC[C@H]1CN1C(N)=NC[C@@H]1Cc1ccccc1)N1C[C@@H](Cc2ccccc2)N(CCCC2CCCC2)C1=N	6.92%
N#Cc1ccc(C(C(=O)NCc2ccccc2)n2c(=O)c(-c3ccco3)nc3ccccc32)cc1 (stereo not given)	46.7% (active)
CC1=CC(C)(C)Nc2ccc(OC(=O)CN3C(=O)C4CCCCC4C3=O)cc21 (stereo not given)	52.3% (active)
Cc1cccc(C)c1NC(=O)C(c1ccc(C(F)(F)F)cc1)n1c(=O)c(-c2ccco2)nc2ccccc21 (stereo not given)	15.7% (active)
Cc1cccc(C=CC(=O)c2ccc(Cl)cc2)c1	67.2% (active)
Cc1ccc(-n2nc(-c3ccco3)cc2C(=O)NCc2cccnc2)cc1	79.1% (active)
CC1=CC(C)(C)Nc2ccc(OC(=O)C(Cc3ccccc3)N3C(=O)C4CCCCC4C3=O)cc21 (stereo not given)	15.7% (active)
O=C(/C=C/c1ccc(Cl)cc1Cl)c1cccnc1	105% (active)
COc1cccc2sc(N(CCCN(C)C)C(=O)C(c3ccccc3)c3ccccc3)nc12	6.22%
C=C1C(=O)[C@]23C[C@H]1CCC2[C@@]1(C)C(C[C@@H]3O)[C@](C)(C(=O)O)CC[C@@H]1O (stereo not given in full)	85.8% (active)
CCOC(=O)C(=Cc1ccccc1OC)C(=O)OCC	51.8% (active)
O=C1C(Cl)=C(Oc2ccccc2)C(=O)c2ccccc21	105% (active)
O=C(NCCOCc1ccc(Cl)cc1)c1ncn[nH]1	2.01%
O=C(Nc1ccccc1Cl)/C(Cl)=C(\Cl)S(=O)c1ccccc1 (stereo not given)	108% (active)
O=C1C=CC(=O)N1c1ccc(N2CCCCC2)cc1	101% (active)
Cc1nc2sc(C(c3ccco3)N3CCOCC3)c(O)n2n1 (stereo not given)	-1.74%
O=[N+]([O-])c1c(NCCO)cc(Sc2nc3ccccc3s2)c2nonc12	115% (active)
Cn1sc(=O)c2cc(S(=O)(=O)NC3CC3)ccc21	106% (active)
